From PubChem BioAssay
SMARCA2 activ: SMARCA2 function activation, primary screen. MG213 cells, MMTV-luciferase reporter, dexamethasone, overnight. 370,000 compounds, 1% hits. activation, % at 9.1 µM; in the data active = activation above about 7.8%;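 note: 0% = vehicle wells and 100% = reference activator wells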
esBAF inh: blocks esBAF chromatin remodeling in mouse ES cells; Bmi1-luciferase knock-in reporter, 24 h; 100% = twice the neutral-well signal; reporter increase, % at 12.5 µM; 350,000 compounds, 2% hits; in the data active = activation above about 40%; inconclusive = no clear call, values can overlap the other calls;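 note: 0% = median of the plate's neutral control wells and 100% = double that signal; a rise in the Bmi1 reporter signal indicates esBAF inhibition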
MITF TRPM1 HTS: MITF TRPM1 promoter activation in melanoma cells; activation, % at 12.5 µM; SK-MEL-5 TRPM1-promoter luciferase, 24 h; % of positive control, neutral wells = 0; 300,000 compounds, 0.75% hits;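 active = mean activation of at least 80% with every replicate also reaching 80%; inconclusive = mean reaches 80% but some replicate falls short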;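 note: 0% = neutral control wells and 100% = parthenolide positive control wells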
AF4-AF9 inh: MLL-AF4/AF9 protein interaction inhibition; inhibition, % at 10 µM; AlphaScreen, biotin-AF4 peptide binding to FLAG-AF9; 350,000 compounds, 0.47% hits; P42568;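 active = every replicate reaching a set inhibition limit, whatever the replicate mean, cut at about 25% in these data; inconclusive = mean inhibition reaches that limit but some replicates miss it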;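 note: 0% = plate neutral control median and 100% = total signal loss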
Target sequence (P42568 whole entry, looked up): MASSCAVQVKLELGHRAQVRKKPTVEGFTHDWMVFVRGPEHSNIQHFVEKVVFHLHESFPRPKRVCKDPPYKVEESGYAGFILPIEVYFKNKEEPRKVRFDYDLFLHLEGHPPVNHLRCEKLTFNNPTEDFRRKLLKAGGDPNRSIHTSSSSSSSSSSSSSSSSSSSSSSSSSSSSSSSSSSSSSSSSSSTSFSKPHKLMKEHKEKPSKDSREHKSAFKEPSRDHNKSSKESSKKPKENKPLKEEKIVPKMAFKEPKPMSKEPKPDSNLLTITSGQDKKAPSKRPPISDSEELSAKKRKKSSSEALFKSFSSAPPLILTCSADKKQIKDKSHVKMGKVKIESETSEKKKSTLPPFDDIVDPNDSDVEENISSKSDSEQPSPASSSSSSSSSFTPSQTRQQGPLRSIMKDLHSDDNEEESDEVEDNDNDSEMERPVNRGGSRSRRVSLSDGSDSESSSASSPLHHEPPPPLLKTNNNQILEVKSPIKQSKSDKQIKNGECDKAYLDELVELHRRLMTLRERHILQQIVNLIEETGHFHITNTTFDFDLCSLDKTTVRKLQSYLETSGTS
Wnt act: activators of Wnt/beta-catenin signaling; activation, % at 9.35 µM; 300,000 compounds, 1.2% hits; Wnt/beta-catenin reporter cell assay, activator, plate reader; in the data active = activation above about 30%, passing the limit was not always enough; inconclusive = no clear call, values can overlap the other calls;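 note: 0% = neutral control wells and 100% = positive control wells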
FGF22 binding: binders of recombinant human FGF22 by thermal shift | activity (Tm shift, normalised), % at 9.99 µM | SYPRO orange fluorescence; percent of sucrose octasulfate shift, DMSO zero | 340,000 compounds, 1.5% hits | Q9HCT0;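 active = mean Tm shift, scaled 0 neutral to 100 positive control, at about 1.3% or above, every replicate too, limit read from the data; inconclusive = no clear call, values can overlap the other calls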
Numbers without * were called inactive; ? = inconclusive; / = no result given. This is a sample that favours compounds with a hit; in the whole collection about 4.3% have one here.

SMILES	SMARCA2 activ	esBAF inh	MITF TRPM1 HTS	AF4-AF9 inh	Wnt act	FGF22 binding
CC(C)NC(=O)N(C)C[C@H]1OCCCC[C@@H](C)Oc2ccc(NC(=O)Cc3ccccc3)cc2C(=O)N([C@H](C)CO)C[C@@H]1C	/	/	/	-3	/	0
Cc1cc(C)cc(OCc2nnc(N)s2)c1	2	/	0	-1	2	0
O=C(CSc1nnc(-c2ccncc2)o1)Nc1cc(F)ccc1F	2	32	59	0	33*	0
COc1cccc(-c2cnc3c(c2)C(=O)N([C@H](C)CO)C[C@H](C)[C@H](CN(C)S(=O)(=O)c2cn(C)cn2)O3)c1	/	-2	/	-2	/	0
Cn1cnc2cc(NC(=O)COc3ccccc3)ccc21	4	43*	66	-4	12	0
CCN(C[C@H]1N[C@@](Cc2ccccc2)(C(=O)OC)[C@H]2C(=O)N(C)C(=O)[C@@H]12)C(=O)c1ccc(C(C)(C)C)cc1	0	-12	8	2	-1	0
O=C(C[C@@H]1C[C@H]2c3cc(NC(=O)NC4CCCC4)ccc3O[C@H]2[C@H](CO)O1)NCCN1CCCCC1	/	1	/	7	/	0
CCC(C)C(=O)Nc1nc2ccc(OC)cc2s1 (stereo not drawn)	-2	/	/	0	43*	0
COc1ccccc1N1CCN(Cc2cc3c(cc2Br)OCCO3)CC1	-2	-2	-7	4	-6	0
C[C@@H]1CN([C@@H](C)CO)C(=O)c2cc(C#C[C@@H](C)O)cnc2O[C@@H]1CN(C)Cc1cccc(C(=O)O)c1	/	0	/	-4	/	0
CCN(CC1CCCO1)C(=O)c1cc(COc2cc(C)c(Cl)c(C)c2)on1 (stereo not drawn)	0	84*	90*	1	30	0
c1ccc(-c2cnc(C3CCCCC3)o2)cc1	-1	53*	48	?	0	0
Cc1ccc(/C=C/C(=O)NCc2cccs2)c(C)c1	3	/	41	-2	29	0
CCOC(=O)c1c(C)oc2c1C(=O)c1ccccc1C2=O	2	49*	-95	-5	1	0
CCC1(CC)Nc2ccccc2C(=O)N1c1ccc(OC)cc1	6	/	42	0	53*	0
CN(CCCC(=O)O)c1ccc(N=Nc2ccc([N+](=O)[O-])cc2)cc1	3	/	12	38*	29	0
CCCN1CCN(CCCNC(=S)Nc2ccc3nc(N4CCN(CC)CC4)cc(C)c3c2)CC1	6	0	11	8	-4	0
CC(C)(C)c1[nH]nc2c1C(c1ccco1)C(C#N)=C(N)O2 (stereo not drawn)	3	/	-12	-2	-3	44*
Cc1cc(Cl)c2oc(C(=O)NCCN3CCCCC3CO)c(C)c2c1 (stereo not drawn)	-1	14	32	1	3	0
C[C@@H]1CN([C@H](C)CO)C(=O)Cc2cc(NC(=O)CCN3CCOCC3)ccc2O[C@@H]1CN(C)C(=O)Nc1ccc(F)cc1	/	3	/	-22	/	0
O=C(NCC[C@@H]1CC[C@@H](NC(=O)c2ccc3c(c2)OCO3)[C@H](CO)O1)Nc1ccc(Cl)cc1	/	63*	/	10	/	0
Cc1ccc(-c2cc(C(=O)Nc3ccc(S(=O)(=O)Nc4onc(C)c4C)cc3)c3ccccc3n2)cc1	1	/	19	5	0	1.7*
COc1ccc(NC(=O)C2C(c3ccc4c(c3)OCO4)=Nc3ccccc3N2C(=O)c2cccc(C(F)(F)F)c2)cc1 (stereo not drawn)	6	/	/	0	9	0
CC(=O)c1ccc(NC(=O)C(C)N(C)CC(=O)Nc2ccc(Cl)cc2)cc1 (stereo not drawn)	-4	-3	-5	1	-2	44*
CCC(C)(C)C(=O)Nc1nnc(CCc2ccccc2)s1	4	62*	61	3	15	0
SMILES	SMARCA2 activ	esBAF inh	MITF TRPM1 HTS	AF4-AF9 inh	Wnt act	FGF22 binding
Cc1ccccc1/C=C/C(=O)N1CCOCC1	7	40	23	0	13	43*
O=C(Oc1cccc2cccnc12)c1cccc(N2C(=O)C3C4CCC(C4)C3C2=O)c1 (stereo not drawn)	-3	/	/	5	1	0
O=C(NCCc1c[nH]c2ccccc12)c1ccc(F)cc1F	4	57*	48	3	11	1
CC(C)c1ccc(-c2nn(-c3ccccc3)cc2C2C(C#N)=C(N)OC3=C2C(=O)CC(C)(C)C3)cc1 (stereo not drawn)	-2	52*	/	/	6	/
C/C(=N\Nc1ccc(Cl)cc1)c1ccncc1	2	8	/	14	3	0
O=C(c1cc(-c2cccc(O)c2)on1)N1CCCCCC1	-1	36	93*	1	37*	0
C[C@@H]1CN([C@@H](C)CO)C(=O)c2cc(N(C)C)ccc2O[C@@H](C)CCCCO[C@H]1CN(C)Cc1ccc(C(F)(F)F)cc1	/	-3	/	38*	/	0
O=C(NC1CC1)c1ccc(-c2cnc3cccnn23)cc1	2	25	/	0	35*	0
Cc1ccccc1S(=O)(=O)NCC[C@H]1CC[C@H](NC(=O)C2CCCCC2)[C@H](CO)O1	/	-3	/	9	/	0
CC(=O)Nc1sc(C)c(C)c1C(=O)OCCOc1ccccc1	3	55*	52	-1	11	0
N#C[C@H]1[C@H](c2ccc(C3=CCCCC3)cc2)[C@H](CO)N1C(=O)NC1CCCCC1	/	8	/	-1	/	0
CCOC(=O)CSc1ccc(C(=O)N2CCN(C)CC2)cc1[N+](=O)[O-]	-1	-2	9	-2	0	43*
Cc1cccc2sc(NC(=O)CN3C(=O)C4CC=CCC4C3=O)nc12 (stereo not drawn)	-4	/	-3	-2	0	44*
CC(=O)OC1CCC2(C)C3CCC4(C)C(C(C)=O)CCC4C3CC3OC32C1 (stereo not drawn)	-2	-2	-10	-8	-2	43*
CO[C@H]1CN(C)C(=O)c2cc(NC(C)=O)ccc2OC[C@@H](C)N(Cc2nccs2)C[C@@H]1C	/	-3	/	-11	/	0
Cc1ccc2c(Cl)c(C(=O)Nc3cccnc3)sc2c1	1	55*	95*	/	/	/
COc1cc2sc3cc(NCCCN4CCOCC4)ccc3c(=O)c2cc1OC	7	55*	38	3	14	0
CCCC(=O)Nc1ccc2c(c1)C(=O)N(C)C[C@H](OC)[C@@H](C)CN(C)[C@@H](C)CO2	/	1	/	1	/	0
COC1CCN(Cc2cn(Cc3ccccc3)nc2-c2cc3ccccc3o2)CC1	3	2	20	4	0	0
COc1cc(/C=C2\SC(=S)N(CC(=O)Nc3ccc(O)cc3)C2=O)cc(OC)c1OC	-1	0	1	2	-5	0
O=C(C[C@H]1C=C[C@@H](NC(=O)c2ccncc2)[C@H](CO)O1)Nc1ccccc1	/	/	/	-17	/	/
CCCC#Cc1ccc([C@@H]2[C@@H](C#N)N(C(=O)C3CCC3)[C@@H]2CO)cc1	/	4	/	-1	/	0
Cc1c(/C=C/C(=O)c2ccc(C(C)C)cc2)cnn1C	0	28	32	1	13	0
